Potency data for six compounds are collected here from PubChem BioAssay (NCATS).

Inconclusive results are not listed. The source made the active and inactive calls. Calls follow the shape of the dose curve; as a rule, active = well fitted curve in the direction sought with a large enough effect; inconclusive = small, poorly fitted or top-dose-only effect, or another doubt; inactive = no such curve, though single readings can be large; an effect the other way counts as inactive or inconclusive.

Test [1] in a line: Quantitative High-Throughput drug screen in 47 multiple myeloma cell lines against the NCATS MIPE library collection: H1112_PLB cell viability assay (AID 1918967; also: nearly all actives have a fitted effect of over 30% in size). The essentials:
(§1)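 Myeloma cell lines, 500 cells per well, exposed to MIPE 4.0 library compounds for 48 h at 37C, 5% CO2. Viability from ATP by CellTiter-Glo luminescence; normalised to DMSO (100%) and media-only (0%) wells.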

The nature of test [2]: Quantitative High-Throughput drug screen in 47 multiple myeloma cell lines against the NCATS MIPE library collection: Karpas25_ECACC cell viability assay (AID 1918968; also: nearly all actives have a fitted effect of over 35% in size). The essentials:
as §1

A short description of test [3]: Quantitative High-Throughput drug screen in 47 multiple myeloma cell lines against the NCATS MIPE library collection: KMS27_JCRB cell viability assay (AID 1918970). Also: nearly all actives have a fitted effect of over 30% in size. The essentials: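 Luminescent ATP read-out (CellTiter-Glo, 5 min at room temperature) after 48 h compound exposure of 500 KMS27_JCRB cells per well; DMSO wells define full viability and media-only wells zero.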

A short description of test [4]: Quantitative High-Throughput drug screen in 47 multiple myeloma cell lines against the NCATS MIPE library collection: KMS12BM_JCRB cell viability assay (AID 1918971). Also: nearly all actives have a fitted effect of over 35% in size. The essentials:
(§2)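 Relative luminescence from CellTiter-Glo served as the viability signal, referenced to DMSO-treated (100%) and cell-free medium (0%) controls. Treatment lasted 48 hours at 37C with 500 cells per well.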

A short description of test [5]: Quantitative High-Throughput drug screen in 47 multiple myeloma cell lines against the NCATS MIPE library collection: KMS12PE_JCRB cell viability assay (AID 1918972). Also: nearly all actives have a fitted effect of over 30% in size. The essentials:
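We plated 500 myeloma cells per well, pinned in MIPE 4.0 compounds, and incubated for 48 hours at 37C. ATP was then quantified with CellTiter-Glo, with DMSO and media-only wells defining 100% and 0%.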

Test [6] is described as follows: Quantitative High-Throughput drug screen in 47 multiple myeloma cell lines against the NCATS MIPE library collection: KMS20_JCRB cell viability assay (AID 1918973). Also: nearly all actives have a fitted effect of over 45% in size. The essentials: as §1
Test [7] can be described thus: Quantitative High-Throughput drug screen in 47 multiple myeloma cell lines against the NCATS MIPE library collection: KMS21BM_JCRB cell viability assay (AID 1918974). The conditions noted are these: ATP luminescence, 48 h; viability: at 45.8 µM (top of the series). The essentials: as §1
The nature of test [8]: Quantitative High-Throughput drug screen in 47 multiple myeloma cell lines against the NCATS MIPE library collection: KMS26_JCRB cell viability assay (AID 1918975). Also: nearly all actives have a fitted effect of over 45% in size. The essentials:
as §2

A short description of test [9]: Quantitative High-Throughput drug screen in 47 multiple myeloma cell lines against the NCATS MIPE library collection: MMM1_PLB cell viability assay (AID 1918976). Also: nearly all actives have a fitted effect of over 35% in size. The essentials:
(§3)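 Plated at 500 cells per well, myeloma lines received MIPE 4.0 compounds by pin tool. Following 48 h culture at 37 °C, CellTiter-Glo luminescence gave viability relative to DMSO and media-only controls.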

A short description of test [10]: Quantitative High-Throughput drug screen in 47 multiple myeloma cell lines against the NCATS MIPE library collection: NCIH929_DSMZ cell viability assay (AID 1918978). Also: nearly all actives have a fitted effect of over 35% in size. The essentials:
as §3

Test [11] is described as follows: Quantitative High-Throughput drug screen in 47 multiple myeloma cell lines against the NCATS MIPE library collection: OCIMY1_PLB cell viability assay (AID 1918979). Also: nearly all actives have a fitted effect of over 35% in size. The essentials:
as §3

The nature of test [12]: Quantitative High-Throughput drug screen in 47 multiple myeloma cell lines against the NCATS MIPE library collection: MM1S_ATCC cell viability assay (AID 1918980). Also: nearly all actives have a fitted effect of over 45% in size. The essentials: as §3
Test [13] is described as follows: Quantitative High-Throughput drug screen in 47 multiple myeloma cell lines against the NCATS MIPE library collection: MM1R_ATCC cell viability assay (AID 1918981). Also: nearly all actives have a fitted effect of over 35% in size. The essentials: as §3
Test [14] can be described thus: Quantitative High-Throughput drug screen in 47 multiple myeloma cell lines against the NCATS MIPE library collection: LP1_DSMZ cell viability assay (AID 1918982). Also: nearly all actives have a fitted effect of over 35% in size. The essentials: as §3
The nature of test [15]: Quantitative High-Throughput drug screen in 47 multiple myeloma cell lines against the NCATS MIPE library collection: KMS28PE_JCRB cell viability assay (AID 1918983). Also: nearly all actives have a fitted effect of over 35% in size. The essentials: as §3
Test [16] is described as follows: Quantitative High-Throughput drug screen in 47 multiple myeloma cell lines against the NCATS MIPE library collection: L363_DSMZ cell viability assay (AID 1918984). Also: nearly all actives have a fitted effect of over 40% in size. The essentials:
as §3

Test [17] can be described thus: Quantitative High-Throughput drug screen in 47 multiple myeloma cell lines against the NCATS MIPE library collection: KMS34_JCRB cell viability assay (AID 1918985). Also: nearly all actives have a fitted effect of over 40% in size. The essentials: as §3
A short description of test [18]: Quantitative High-Throughput drug screen in 47 multiple myeloma cell lines against the NCATS MIPE library collection: OCIMY7_PLB cell viability assay (AID 1918987). Also: nearly all actives have a fitted effect of over 65% in size. The essentials:
as §3

A short description of test [19]: Quantitative High-Throughput drug screen in 47 multiple myeloma cell lines against the NCATS MIPE library collection: OCIMY5_PLB cell viability assay (AID 1918988). Also: nearly all actives have a fitted effect of over 65% in size. The essentials:
as §3

Test [20] can be described thus: Quantitative High-Throughput drug screen in 47 multiple myeloma cell lines against the NCATS MIPE library collection: MOLP8_DSMZ cell viability assay (AID 1918977). Also: nearly all actives have a fitted effect of over 45% in size. The essentials:
as §3
Potency is read from the fitted curve at half-maximal effect.

As to `CC(=O)Oc1ccccc1C(=O)Nc1ncc([N+](=O)[O-])s1`, the Potency in test [1] is 21.5 µM (active); in test [2] it was 8.55 µM (active); in test [3] it was 12.1 µM (active); in test [4], 24.1 µM (active); in test [5], 24.1 µM (active); in [6] it was 8.55 µM (active). The Potency is 17.1 µM (active) in [7]; 15.2 µM (active) in [8]; 10.8 µM (active) in test [9]; 19.1 µM (active) in test [10]; 42.9 µM (active) in test [11]; 21.5 µM (active) in [12]. In addition, the Potency is 19.1 µM (active) in test [13]; 21.5 µM (active) in [14]; 38.2 µM (active) in test [15]; 17.1 µM (active) in [16]; 42.9 µM (active) in test [17]; 21.5 µM (active) in test [18]. Moreover, in test [19], the Potency is 13.6 µM (active).

Regarding `Cc1cccc(Nc2ccncc2S(=O)(=O)NC(=O)NC(C)C)c1`, the Potency entry in test [1], in [2], in test [3], in [5], in [10] and in test [11] was “inactive” throughout. Also, the Potency entry in [12], in test [14] and in test [17] was “inactive” each time. Moreover, the Potency in [4] is 16.6 µM (active); in [9], 20.9 µM (active); in [19], 0.0013 µM (active).

As for `Nc1nc(F)nc2c1ncn2[C@@H]1O[C@H](CO)[C@@H](O)[C@@H]1O`, the Potency is 0.526 µM (active) in test [1]; 0.296 µM (active) in [2]; 0.662 µM (active) in test [3]; 0.209 µM (active) in [4]; 0.235 µM (active) in test [5]; 0.264 µM (active) in [6]. For the same compound, the Potency in [7] was 0.059 µM (active); in [8], 0.235 µM (active); in test [9], 0.469 µM (active); in test [20], 0.166 µM (active); in [10] it was 0.209 µM (active); in test [11] it was 0.469 µM (active). Also, the Potency was 0.209 µM (active) in test [12]; 0.166 µM (active) in test [13]; 0.59 µM (active) in test [14]; 0.148 µM (active) in [16]; 0.296 µM (active) in test [17]; 0.118 µM (active) in test [18]. Besides, in [19], the Potency is 0.0743 µM (active).

With `Nc1[nH]c(=O)ncc1F`, the Potency result in test [1], in [2], in test [3], in test [4], in test [5] and in test [6] was “inactive” in each case. Also, the Potency result in [10], in [11], in [13], in test [14], in test [15] and in test [16] was “inactive” in each case. Further, in test [18], the Potency result is “inactive”. The Potency in [9] was 8.33 µM (active).

Take `CCCc1nc(C)c2c(=O)[nH]c(-c3cc(S(=O)(=O)N4CCN(CC)CC4)ccc3OCC)nn12`: the Potency in test [1] was 10.5 µM (active); in test [2], 5.26 µM (active); in test [3] it was 4.69 µM (active); in test [4], 5.26 µM (active); in test [5], 2.96 µM (active); in test [6] it was 11.8 µM (active). Besides, the Potency in [7] is 3.72 µM (active); in test [8] it was 4.69 µM (active); in [9], 6.62 µM (active); in test [20], 5.26 µM (active); in test [10], 3.72 µM (active); in test [11] it was 4.69 µM (active). The Potency in [12] is 4.69 µM (active); in test [13], 4.18 µM (active); in [14] it was 4.69 µM (active); in test [16], 4.18 µM (active); in test [17] it was 3.72 µM (active); in test [18], 5.9 µM (active). Further, in test [19], the Potency is 5.9 µM (active).

In the case of `COc1cc2nc(N3CCCN(C)CC3)nc(NC3CCN(Cc4ccccc4)CC3)c2cc1OC`, the Potency was 5.9 µM (active) in test [1]; 5.26 µM (active) in test [2]; 4.18 µM (active) in test [3]; 14.8 µM (active) in test [4]; 2.35 µM (active) in test [5]; 0.833 µM (active) in [6]. Moreover, the Potency in test [7] is 4.69 µM (active); in test [8], 5.26 µM (active); in test [9], 5.26 µM (active); in [20] it was 4.69 µM (active); in test [10], 2.64 µM (active); in test [11] it was 5.9 µM (active). For the same compound, the Potency in [12] is 2.64 µM (active); in test [13], 4.18 µM (active); in [14], 4.69 µM (active); in test [15], 16.6 µM (active); in [16] it was 1.66 µM (active); in test [17], 8.33 µM (active). Besides, the Potency in test [18] was 6.62 µM (active); in test [19], 11.8 µM (active).
